Calls of active or inactive are those of the source.
Experiments:
[1] = resazurin metabolic signal in HepG2 cells – cell-based, resazurin fluorescence, 24 h, PK04 Diversity Set, profiling panel (AID 1172); conditions: HepG2 viability, higher = more signal; also: test concentration not given here
[2] = budding yeast growth changes without added modifier – OD600, strain BY4716, 24 h, basal condition, primary screen (AID 1173); conditions: S. cerevisiae BY4716 growth, OD600, 24 h; higher = more signal, called active from +8 up or from −8 down
[3] = viability profiling in MM1S myeloma cells – cell-based, resazurin fluorescence, basal, 24 h, PK04 Diversity Set, profiling panel (AID 1174); conditions: higher = more signal, called active from +8 up or from −8 down;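 also: MM1S multiple myeloma cell line; test concentration not given here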
[4] = biological target: Dihydroorotate dehydrogenase (quinone), mitochondrial (Plasmodium falciparum (isolate 3D7)) (UniProt Q08210); test: inhibition of P. falciparum DHODH – biochemical, C-terminal His tag, absorbance 600 nm, primary screen (AID 1175); conditions: PfDHODH enzyme, DCIP absorbance 600 nm; higher = more signal, called active from +8 up or from −8 down;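 also: recombinant parasite enzyme with a five histidine tag at its C terminus; test concentration not given here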
[5] = growth modulation of vineyard yeast isolate – strain RM11-1a, OD600, basal, 24 h, primary screen (AID 1177);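 also: cultures grown under basal conditions with no added stressor; test concentration not given here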; conditions: S. cerevisiae RM11-1a growth, OD600, 24 h; higher = more signal, called active from +8 up or from −8 down
[6] = growth of efflux-deficient E. coli DRC39 – strain DRC39, OD650, 24 h, E. coli filamentation inducers, primary screen (AID 1178);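 also: growth measured as culture turbidity by optical density at 650 nm; test concentration not given here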; conditions: E. coli DRC39 acrAB, higher = more signal, called active from +8 up or from −8 down
[7] = growth of efflux-deficient E. coli DRC39 – strain DRC39, OD650, 48 h, E. coli filamentation inducers, primary screen (AID 1179);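 also: screen aims at cell division blockers that make cells filament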; conditions: E. coli DRC39 delta-acrAB growth, higher = more signal, called active from +8 up or from −8 down
[8] = viability profiling in RPMI8226 myeloma cells – cell-based, resazurin fluorescence, basal, 24 h, PK04 Diversity Set, profiling panel (AID 1180); conditions: higher = more signal;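 also: RPMI8826 multiple myeloma cell line at 5000 cells per well; test concentration not given here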
[9] = biological target: E3 ubiquitin-protein ligase XIAP (Homo sapiens) (UniProt P98170); test: small molecules binding XIAP protein – biophysical, small-molecule microarray, fluorescence 635 nm, primary screen (AID 1181); conditions: higher = more signal;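 also: score merges 667 nm emission and signal to noise over triplicate slides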
E3 ubiquitin-protein ligase XIAP (Homo sapiens), sequence (P98170 whole entry, looked up): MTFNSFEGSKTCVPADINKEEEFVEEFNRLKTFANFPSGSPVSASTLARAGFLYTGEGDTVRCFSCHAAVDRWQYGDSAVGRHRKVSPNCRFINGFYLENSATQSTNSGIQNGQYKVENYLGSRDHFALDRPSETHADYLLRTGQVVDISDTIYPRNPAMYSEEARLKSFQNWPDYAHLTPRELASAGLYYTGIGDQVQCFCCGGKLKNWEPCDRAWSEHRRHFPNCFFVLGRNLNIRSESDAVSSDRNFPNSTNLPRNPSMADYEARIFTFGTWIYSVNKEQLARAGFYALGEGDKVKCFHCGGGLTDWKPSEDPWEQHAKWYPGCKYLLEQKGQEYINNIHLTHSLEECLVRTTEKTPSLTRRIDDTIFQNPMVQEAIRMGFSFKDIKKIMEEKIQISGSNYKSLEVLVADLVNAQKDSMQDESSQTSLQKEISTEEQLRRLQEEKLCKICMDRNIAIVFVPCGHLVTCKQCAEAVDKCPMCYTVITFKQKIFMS

Dihydroorotate dehydrogenase (quinone), mitochondrial (Plasmodium falciparum (isolate 3D7)), sequence (Q08210 whole entry, looked up): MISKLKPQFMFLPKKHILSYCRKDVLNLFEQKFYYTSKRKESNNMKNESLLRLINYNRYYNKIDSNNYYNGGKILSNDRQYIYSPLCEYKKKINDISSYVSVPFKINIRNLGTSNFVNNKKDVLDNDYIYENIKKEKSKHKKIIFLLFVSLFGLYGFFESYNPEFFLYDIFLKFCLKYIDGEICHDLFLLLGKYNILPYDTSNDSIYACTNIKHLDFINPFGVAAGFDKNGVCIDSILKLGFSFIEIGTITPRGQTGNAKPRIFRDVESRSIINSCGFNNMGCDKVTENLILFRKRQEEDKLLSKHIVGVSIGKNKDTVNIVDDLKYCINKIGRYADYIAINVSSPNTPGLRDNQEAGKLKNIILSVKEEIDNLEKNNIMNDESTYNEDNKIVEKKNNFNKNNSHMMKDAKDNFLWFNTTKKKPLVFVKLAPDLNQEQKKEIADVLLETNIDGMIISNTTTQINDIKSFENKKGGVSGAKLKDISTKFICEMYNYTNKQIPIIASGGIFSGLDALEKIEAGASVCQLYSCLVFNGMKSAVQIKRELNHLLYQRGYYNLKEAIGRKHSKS

SMILES	z-score [1]	z-score [2]	z-score [3]	composite z-score [4]	z-score [5]	z-score [6]	z-score [7]	z-score [8]	composite z-score [9]
CO[C@H]1COC(=O)CC=C[C@@H](C)COC(=O)[C@@H](C)NC(=O)CC=C[C@@H]1C	0.931	-2.02 (inactive)	1.13 (inactive)	-0.0214 (inactive)	-4.97 (inactive)	0.236 (inactive)	-1.28 (inactive)	0.181	-0.216
CO[C@H]1O[C@H](CO)[C@@H](OC(=O)Nc2ccc(Oc3ccccc3)cc2)[C@H](OC(=O)Nc2ccccc2-c2ccccc2)[C@H]1OC(=O)Nc1ccccc1-c1ccccc1	-2.96	1.94 (inactive)	-3.97 (inactive)	-0.326 (inactive)	4.09 (inactive)	0.275 (inactive)	-0.534 (inactive)	-2.5	0.344
CCC(=O)[C@]12O[C@@]3([C@@H]4C(=O)OCC[C@@H]41)N(Cc1ccccc1)C(C)=C(C(=O)OC)[C@@H](c1ccccc1)N3C2=O	0.859	-2.74 (inactive)	0.83 (inactive)	0.0379 (inactive)	-0.704 (inactive)	-0.101 (inactive)	-0.0892 (inactive)	0.95	0.0289
CC(C)(C)OC(=O)CC[C@]1(C(=O)NCCN2CCOCC2)N=C(c2ccc(OCCCO)cc2)O[C@H]1c1ccccc1CN=[N+]=[N-]	-0.0646	-1.56 (inactive)	1.07 (inactive)	-0.114 (inactive)	-1.36 (inactive)	1.16 (inactive)	0.277 (inactive)	1.38	0.564
CCOC(=O)C[C@H]1[C@H](OC(=O)c2cc3ccccc3oc2=O)[C@@H](NC(=O)c2ccc3ccccc3c2)c2cc(OCCCO)ccc2N1C(=O)c1ccc2ccccc2n1	0.272	-2.13 (inactive)	0.0578 (inactive)	-0.172 (inactive)	-1.06 (inactive)	2.52 (inactive)	1.23 (inactive)	-0.536	-0.0454
CCCCCCc1nc(C2CC2)c(C)c2c1[Si](C(C)C)(C(C)C)OC2	0.252	-0.875 (inactive)	1.47 (inactive)	-3.54 (inactive)	-2.89 (inactive)	1.6 (inactive)	0.878 (inactive)	0.232	0.109
COCCOC(=O)N1C(=O)[C@@]2(c3cc(C#CCCO)ccc31)[C@H](C(=O)N1CCCCCCC1)[C@H]1C(=O)O[C@H](c3ccccc3)[C@H](c3ccccc3)N1[C@@H]2c1ccc(O)cc1	0.801	-1.74 (inactive)	1.14 (inactive)	0.138 (inactive)	-2.75 (inactive)	0.561 (inactive)	1.43 (inactive)	0.613	0.144
CCN1C(C)=C(C(=O)OC)[C@@H](c2ccccc2)N2C(=O)[C@@]3(C(=O)OC)O[C@@]12[C@@H]1C(=O)N(C)C(=O)[C@@H]13	0.976	-0.684 (inactive)	0.947 (inactive)	1.18 (inactive)	0.335 (inactive)	-0.234 (inactive)	-0.992 (inactive)	1.09	-0.0454
C=CCC(OC(C)=O)[C@@H]1[C@@H](N(Cc2cc3ccccc3o2)C(=O)c2ccc(C)cc2)c2cc(OCCCO)ccc2N1C(=O)c1ccc2ccccc2n1 (some centres undefined)	1.8	-0.934 (inactive)	1.37 (inactive)	0.309 (inactive)	-0.0157 (inactive)	1.74 (inactive)	1.42 (inactive)	0.585	0.437
CN1C2C=C(c3ccc(CO)cc3)C(C3C(=O)N(C(N)=O)C(=O)C32)C1c1cccs1 (centres undefined)	0.935	-1.28 (inactive)	1.05 (inactive)	0.683 (inactive)	1.19 (inactive)	1.09 (inactive)	0.798 (inactive)	0.898	-0.337
CCN1C(C)=C(C(=O)OC)[C@@H](c2ccccc2)N2C(=O)[C@](O)(C(=O)OC)[C@@H](c3ccccc3)C(C(C)=O)=C12	-0.267	-2.6 (inactive)	1.43 (inactive)	-5.15 (inactive)	-1.84 (inactive)	-0.891 (inactive)	-2 (inactive)	0.554	-0.0167
C=CCOC(=O)[C@@H]1[C@H]2C(=O)O[C@H](c3ccccc3)[C@H](c3ccccc3)N2[C@H](c2ccc(OCCOC(=O)[C@H]3C[C@H]4C(=O)N5CCC[C@H]5C(=O)N4[C@H]3c3ccc(O)cc3)cc2)[C@@]12C(=O)Nc1ccccc12	-0.379	-0.117 (inactive)	0.201 (inactive)	0.0956 (inactive)	0.256 (inactive)	0.197 (inactive)	-0.148 (inactive)	1.03	-0.217
C[C@@H]1NC(=O)CC=C[C@@H](C)[C@@H]2C=C[C@H](O)[C@@H](COC(=O)[C@H](C)NC(=O)CC=C[C@@H](C)[C@@H]3C=C[C@H](O)[C@@H](COC1=O)O3)O2	-0.0969	-2.21 (inactive)	0.668 (inactive)	0.633 (inactive)	-1.76 (inactive)	0.953 (inactive)	0.264 (inactive)	0.526	-0.135
C=C(COC)/C(=C/C[C@H](OC(C)=O)c1ccc(OCCO)cc1)c1cnc2ccccc2c1	0.807	-0.229 (inactive)	1.03 (inactive)	-2.82 (inactive)	1.65 (inactive)	1.2 (inactive)	0.805 (inactive)	1.03	-0.102
O=C(CS)NCCCCCNC(=O)[C@H]1C[C@H]2C(=O)N3CCC[C@H]3C(=O)N2[C@H]1c1ccc(O)cc1	0.743	-1.04 (inactive)	0.613 (inactive)	-0.581 (inactive)	-0.881 (inactive)	1.2 (inactive)	1.34 (inactive)	1.09	-0.02
CC(C)N1CC=CC23O[C@@H]4/C=C\CCCOC(=O)C4[C@H]2C(=O)N(CCO)[C@@H]3C1=O (some centres undefined)	1.09	-1.71 (inactive)	0.998 (inactive)	-1.71 (inactive)	-2.54 (inactive)	2.2 (inactive)	2.25 (inactive)	0.855	-0.16
CO[C@H]1COC(=O)[C@H](C)NC(=O)CC=C[C@@H](C)[C@H](NS(=O)(=O)c2ccc(C)cc2)COC(=O)CC=C[C@@H]1C	0.072	-1.57 (inactive)	1.19 (inactive)	-0.253 (inactive)	-0.724 (inactive)	0.127 (inactive)	-0.244 (inactive)	0.945	0.023
NC(=O)NCC#Cc1ccc2c(c1)[C@]1(C(=O)N2)[C@H](C(=O)N2CCCCCCC2)[C@H]2C(=O)O[C@H](c3ccccc3)[C@H](c3ccccc3)N2[C@@H]1c1ccccc1OCCO	0.237	-0.643 (inactive)	1.4 (inactive)	-0.121 (inactive)	0.827 (inactive)	0.218 (inactive)	0.125 (inactive)	1.13	0.306
C=CC[C@]1(C(=O)O)N=C(c2ccc(OCCCO)cc2)O[C@H]1c1ccccc1	0.734	-2.31 (inactive)	1.63 (inactive)	1.51 (inactive)	0.344 (inactive)	2.94 (inactive)	1.25 (inactive)	1.77	0.109
CCOC(=O)[C@H]1C/C=C/C[C@H](C(=O)OCC)C(=O)O[C@H]2[C@@H](OC)O[C@H](CO)[C@@H](OC(=O)Nc3ccc(Br)cc3)[C@@H]2OC1=O	-6.68	-1.68 (inactive)	-9.26 (active)	-1.48 (inactive)	0.424 (inactive)	1.65 (inactive)	1.93 (inactive)	-7.26	0.0223
CC(C)(C)OC(=O)CC[C@@]1(C(=O)NCc2ccccc2)N=C(c2ccc(OCCCO)cc2)O[C@@H]1c1ccccc1	-0.956	-0.454 (inactive)	-1.49 (inactive)	-0.362 (inactive)	-0.801 (inactive)	2.23 (inactive)	1.5 (inactive)	-1.76	0.174
CO[C@H]1COC(=O)CC=C[C@H](C)[C@@H](OC)COC(=O)[C@H](Cc2ccccc2)NC(=O)CC=C[C@@H]1C	1.26	-0.562 (inactive)	1 (inactive)	1.09 (inactive)	0.33 (inactive)	0.424 (inactive)	-1.39 (inactive)	0.452	-0.031
CO[C@@H]1COC(=O)[C@@H]2CCCN2C(=O)CC=C[C@@H](C)[C@H](OC)COC(=O)[C@@H]2CCCN2C(=O)CC=C[C@H]1C	0.929	-1.45 (inactive)	1.31 (inactive)	0.319 (inactive)	-0.553 (inactive)	1.65 (inactive)	0.987 (inactive)	0.0475	-0.02
O=C(NCC(O)CO)[C@]1(Cc2ccccc2)N=C(c2ccc(OCCCO)cc2)O[C@@H]1c1ccccc1 (some centres undefined)	0.206	-3.32 (inactive)	1.71 (inactive)	0.287 (inactive)	-0.989 (inactive)	2.22 (inactive)	0.235 (inactive)	0.761	0.0251
C[C@H]1COC(=O)[C@@H]2CCCN2C(=O)[C@@H](C)COC(=O)[C@@H]2CCCN2C1=O	0.678	-0.978 (inactive)	0.93 (inactive)	-0.0223 (inactive)	-0.691 (inactive)	0.825 (inactive)	-0.0322 (inactive)	0.73	-0.294
CC(=O)Nc1ccc([C@H]2[C@H](C)CC[C@H]3C(=O)N4[C@@H](CC[C@@H](C)[C@@H]4c4ccc(NC(C)=O)cc4)C(=O)N32)cc1	1.23	-1.08 (inactive)	-0.269 (inactive)	0.124 (inactive)	0.897 (inactive)	1.22 (inactive)	0.141 (inactive)	0.868	-0.0204

— PubChem BioAssay
